{"source": "ChEMBL document CHEMBL3988442", "about": "“University of Dundee, Small-Polar-MMV Screening Library” (2021)", "note": "The campaign covered roughly 48,000 compounds. About 13,000 (27%) showed an effect of 50% or more. This is one part of the list."}
{"system": "Wolbachia pipientis", "assay": "Anti-Wolbachia Cell-Based Screen", "type": "functional", "design": "scale not given: in the data most compounds retested in dose-response had high values", "details": "5 µM", "units": {"Percent Effect": "%"}}
{"smiles": "OCc1cc2ccccc2nc1N1CCCC1", "Percent Effect": 4.126}
{"smiles": "CC(=O)N1N=C(c2ccccc2)OC1C(=O)N(C)Cc1ccccc1", "note": "(configuration not stated)", "Percent Effect": 105.2}
{"smiles": "CCn1cc(Cn2cc(Cl)c(N)n2)c(C)n1", "Percent Effect": 11.61}
{"smiles": "c1ccc(CNC2CCc3ncnn3C2)nc1", "note": "(configuration not stated)", "Percent Effect": -4.327}
{"smiles": "CC(C)(O)CN1CCN(C(=O)c2cc(Cl)cc3cccnc23)CC1", "Percent Effect": -2.728}
{"smiles": "COCCN1CCC(CNC(=O)C2(c3ccc(F)cc3)CCC2)CC1", "Percent Effect": 107}
{"smiles": "CSCC[C@@H](CO)Nc1ccc(-c2nc(-c3ccccc3C)no2)cn1", "Percent Effect": 8.283}
{"smiles": "CC(C)c1ccc(S(=O)(=O)NC2(CC(N)=O)CCC2)cc1", "Percent Effect": -1.072}
{"smiles": "CCC(C)NS(=O)(=O)Cc1cccc(NC(=O)c2ccc[nH]2)c1", "note": "(configuration not stated)", "Percent Effect": -2.911}
{"smiles": "CNC(=O)C1CCN(Cc2cc3c(cc2O)CCC3)CC1", "Percent Effect": 6.264}
{"smiles": "Cc1noc(C(C)C)c1C(=O)NCCCN1CCC(C)CC1", "Percent Effect": 80.48}
{"smiles": "O=C(Cc1ccccc1)C1CCCN(Cc2cncn2C2CCCC2)C1", "note": "(configuration not stated)", "Percent Effect": -39.33}
{"smiles": "CS(=O)(=O)N1CCC2(CCCN(c3ncc(F)cn3)C2)C1", "note": "(configuration not stated)", "Percent Effect": 6.577}
{"smiles": "CC(=O)N1CC[C@H]2CC(=O)N(C3CC3)CC[C@H]2C1", "Percent Effect": -2.772}
{"smiles": "Cc1noc(-c2ccc(N(C)Cc3cccnc3)nc2)n1", "Percent Effect": -25.91}
{"smiles": "Cc1ccc(CC2COCCN(Cc3ccccc3)C2)nc1", "note": "(configuration not stated)", "Percent Effect": 76.14}
{"smiles": "Cc1nc(N)cc(C2CCN2CCOc2ccccc2)n1", "note": "(configuration not stated)", "Percent Effect": 153.2}
{"smiles": "O=C(NC1CCC(N2C(=O)CCC2=O)CC1)c1c[nH]c2ccccc12", "note": "(configuration not stated)", "Percent Effect": -1.536}
{"smiles": "CCC[C@@H](NC(N)=O)C(=O)N1CCc2c(Cl)cccc2C1", "Percent Effect": 5.459}
{"smiles": "CCCc1nnsc1C(=O)N1CCN(CC(O)C2CC2)CC1.Cl", "note": "(configuration not stated)", "Percent Effect": -6.099}
{"smiles": "COc1cc(CNCc2c(C)nn(C)c2N(C)C)ccc1C", "Percent Effect": 5.351}
{"smiles": "COc1ccc(C)cc1C(=O)N1CCCC(n2cncn2)C1", "note": "(configuration not stated)", "Percent Effect": 125.6}
{"smiles": "CCC(C)NC(=O)c1ccc(-c2ccco2)[nH]c1=O", "note": "(configuration not stated)", "Percent Effect": 3.717}
{"smiles": "Cn1cnc(-c2ccc(F)cc2)c1NC(=O)CCNC(=O)C(C)(C)C", "Percent Effect": -6.706}
{"smiles": "COC1CCN(C(=O)CC(C)(C)C)CC(=O)N(C)c2ccccc21", "note": "(configuration not stated)", "Percent Effect": 108.9}
{"smiles": "Cc1cccc(S(=O)(=O)N2C[C@H]3C[C@H](C(=O)NC4CCC4)[C@@H](C2)O3)c1", "Percent Effect": -10.53}
{"smiles": "CC(C)N(C)Cc1ccccc1CNc1ccc2nncn2n1", "Percent Effect": -2.79}
{"smiles": "OC(CN(Cc1ccccc1)Cc1cccnc1)c1ccco1", "note": "(configuration not stated)", "Percent Effect": -6.799}
{"smiles": "CCc1ccc(C(=O)N2CCCC(c3nn[nH]n3)C2)cc1", "note": "(configuration not stated)", "Percent Effect": 6.219}
{"smiles": "CCC1c2cccn2CCN1C(=O)c1ccc2nonc2c1", "note": "(configuration not stated)", "Percent Effect": -3.198}
{"smiles": "Cn1nc(Cl)cc1C(=O)N1CCC(C(=O)c2nc3ccccc3s2)CC1", "Percent Effect": 97.43}
{"smiles": "Cc1nc(C)c(C(=O)N2Cc3cc(F)ccc3CC2C)o1", "note": "(configuration not stated)", "Percent Effect": -9.907}
{"smiles": "CC(=O)N1CCc2c(nc(N(C)C)nc2NCCc2cccs2)C1", "Percent Effect": 30.52}
{"smiles": "Cc1ccc(C)c(N2CCN(CC3(O)CCNC3)CC2)c1", "note": "(configuration not stated)", "Percent Effect": -4.262}
{"smiles": "Cn1ccnc1CN1CCCN(C(=O)c2ccc3[nH]cnc3c2)CC1", "Percent Effect": 100.5}
{"smiles": "Cc1ccc(S(=O)(=O)NCc2cnn(C)c2)c(F)c1", "Percent Effect": 1.109}
{"smiles": "Cc1nc(C(=O)N2CCCC(c3cccc(-n4ccnc4)n3)C2)co1", "note": "(configuration not stated)", "Percent Effect": -10.62}
{"smiles": "O=C(c1cc(-c2ccccc2)nc2onc(C3CC3)c12)N1CC[C@H](O)C1", "Percent Effect": -0.1163}
{"smiles": "Cc1cccc(CN2C[C@@H]3OCCN(c4ccnc(N(C)C)n4)[C@@H]3C2)c1.O=C(O)C(F)(F)F", "Percent Effect": 91.52}
{"smiles": "CCCc1nnc(N2CCN(c3cccc(OC)c3)C(=O)C2)o1", "Percent Effect": 11.57}
{"smiles": "COC(=O)c1cccc(C(=O)N2CCN(c3cc(C)ccc3C)CC2)n1", "Percent Effect": 123.5}
{"smiles": "CCN1CC[C@]2(CN(C(=O)C3CCOCC3)C[C@H]2c2ccccc2)C1=O", "Percent Effect": -4.584}
{"smiles": "Cc1cc(C2NC(=O)CN2Cc2ccc(Br)cc2)cc(C)c1O", "note": "(configuration not stated)", "Percent Effect": 98.83}
{"smiles": "CCOC(=O)c1coc(N2CCN(Cc3cccc(OC)c3)C(=O)C2)n1", "Percent Effect": -20.43}
{"smiles": "CCC(C)N(Cc1cc(C)n[nH]1)Cc1ccccc1Cl", "note": "(configuration not stated)", "Percent Effect": 4.348}
{"smiles": "Cc1nnc2n1CCN(Cc1ncc(-c3ccc(Cl)cc3)o1)C2", "Percent Effect": -13.18}
{"smiles": "COCCN(Cc1ccc(F)cc1C#N)CC(F)(F)F", "Percent Effect": -22.68}
{"smiles": "COCCC(=O)N1CCn2c(COCC3CC3)cnc2C1C", "note": "(configuration not stated)", "Percent Effect": -18.59}
{"smiles": "COCC(=O)N1CCC2(COCc3c(C)nc(N(C)C)nc32)C1", "note": "(configuration not stated)", "Percent Effect": 100.6}
{"smiles": "COc1ccccc1OCc1cc(C(=O)N2C[C@H](O)[C@@H](N(C)C)C2)n[nH]1", "Percent Effect": 14.49}
{"smiles": "CNC(=O)C1(CCCc2cccnc2)CCCCN1", "note": "(configuration not stated)", "Percent Effect": -7.533}
{"smiles": "Fc1ccccc1CN(CCCn1ccnc1)CC1CCOC1.O=C(O)CC(O)(CC(=O)O)C(=O)O", "note": "(configuration not stated)", "Percent Effect": 96.39}
{"smiles": "CCc1nc2c(c(N3CCOCC3)n1)CCN(C(=O)N1CCCC1)CC2", "Percent Effect": -8.543}
{"smiles": "Cc1cnn(CC2CN(CC(=O)N(C)c3nccs3)CCO2)c1", "note": "(configuration not stated)", "Percent Effect": 4.22}
{"smiles": "Cc1cccc(CN2C(=O)CO[C@@H]3CN(Cc4nccn4C)C[C@H]32)c1.O=C(O)C(F)(F)F", "Percent Effect": 6.159}
{"smiles": "Cc1ccccc1C(O)CNC(=O)Cc1ccc(F)cc1", "note": "(configuration not stated)", "Percent Effect": -16.74}
{"smiles": "Cc1csc2cc(C(=O)NC3CCCC3)cnc12", "Percent Effect": 127}
{"smiles": "COc1ccccc1-c1ncc(CN2CCCC(CCC(N)=O)C2)s1", "note": "(configuration not stated)", "Percent Effect": 16.75}
{"smiles": "Cc1cnc(C(=O)N[C@H]2CN(CCS(C)(=O)=O)C[C@@H]2C2CC2)cn1", "Percent Effect": 4.986}
{"smiles": "CC(C)N1CC[C@H](c2nnc(Cc3c[nH]c4ccccc34)o2)C1", "Percent Effect": -6.101}
{"smiles": "O=C(c1ncccn1)N1C[C@@H]2COC[C@]2(c2nnc(C3CC3)o2)C1", "Percent Effect": -0.5118}
{"smiles": "O=C(Nc1cn[nH]c1)NC1CCN(c2ccccc2OC(F)F)C1", "note": "(configuration not stated)", "Percent Effect": -20.77}
{"smiles": "CCNc1nc(-c2cccnc2)c(-c2ccnc(NCCO)n2)s1", "Percent Effect": 103.5}
{"smiles": "CC(C)Nc1cc(N2CCC(n3cc(C4CC4)nn3)CC2)ncn1", "Percent Effect": 77.15}
{"smiles": "Cc1ncc(COc2cccc3c2NC(=O)CO3)s1", "Percent Effect": -10.58}
{"smiles": "Cn1ccnc1CN1CCCC(Cc2ccnc3ccncc23)CC1.O=CO", "note": "(configuration not stated)", "Percent Effect": 122.1}
{"smiles": "Cc1nc(C)n(CC2CN(CC(=O)Nc3cccnc3)CCO2)n1", "note": "(configuration not stated)", "Percent Effect": 9.573}
{"smiles": "CC(C)Cc1cc(C(=O)N2CCC(Cc3cnn(C)c3)C2)cc(O)n1", "note": "(configuration not stated)", "Percent Effect": 0.7528}
{"smiles": "Cc1ccsc1CN1CCn2c(COc3cccnc3)cnc2C1C.O=C(O)C(F)(F)F.O=C(O)C(F)(F)F", "note": "(configuration not stated)", "Percent Effect": 105.4}
{"smiles": "COc1ccc(OC)c(NC(=O)N2CCCC2c2ccco2)c1", "note": "(configuration not stated)", "Percent Effect": -3.414}
{"smiles": "Fc1cnc(N2CC[C@@H]3CN(Cc4ccncc4)CCO[C@@H]3C2)nc1.O=C(O)C(F)(F)F.O=C(O)C(F)(F)F.O=C(O)C(F)(F)F", "Percent Effect": -11.92}
{"smiles": "Cc1ccccc1C(=O)CN1C(=O)c2ccccc2CS1(=O)=O", "Percent Effect": -19.77}
{"smiles": "O=S(=O)(c1cc(F)ccc1F)N1CCCC1c1ccncc1", "note": "(configuration not stated)", "Percent Effect": 90.37}
{"smiles": "Cc1ccc(S(=O)(=O)N(C)Cc2cnccn2)cc1N(C)C", "Percent Effect": -3.361}
{"smiles": "O=C(C1CN(CC2CCOCC2)CC12CCOCC2)N1CCCC1.O=C(O)C(F)(F)F", "note": "(configuration not stated)", "Percent Effect": 0.226}
{"smiles": "[O-][S+](Cc1c(F)cccc1Cl)Cc1nnnn1C1CC1", "note": "(configuration not stated)", "Percent Effect": 117.1}
{"smiles": "Cc1ncsc1C(=O)NC1CCN(CC(=O)N(C)c2ccccc2)CC1", "Percent Effect": -1.351}
{"smiles": "Cc1cccc(NCC(=O)NC2(C#N)CCCC2)c1C(=O)N1CCCC1", "Percent Effect": -22.31}
{"smiles": "CN1CSC[C@H]1C(=O)N1CCC(CCc2ccccc2)CC1", "Percent Effect": -22.77}
{"smiles": "O=C(CCCc1ccccn1)NCC(O)c1c(F)cccc1F", "note": "(configuration not stated)", "Percent Effect": 14.04}
{"smiles": "CS(=O)(=O)NC(=O)c1cc(Cl)c2c(c1)OCCCO2", "Percent Effect": 1.063}
{"smiles": "CC(CN1CCOCC1)NC(=O)c1cccc2cn[nH]c12", "note": "(configuration not stated)", "Percent Effect": 6.229}
{"smiles": "c1cncc(CN2CCC(c3n[nH]c(C4CC4)n3)CC2)c1", "Percent Effect": 10.48}
{"smiles": "CC(C)OCCCN(Cc1cnn(C)c1)Cc1ccccn1.O=C(O)CC(O)(CC(=O)O)C(=O)O", "Percent Effect": 84.46}
{"smiles": "Cc1c(C(C)NCc2cnn(C)c2)cnn1-c1ccccc1", "note": "(configuration not stated)", "Percent Effect": 2.501}
{"smiles": "CCN(CC(=O)N(C)C)C(=O)C(C)(C)c1ccc2c(c1)OCCO2", "Percent Effect": -3.526}
{"smiles": "COC(CNC(=O)c1ccc(NC(C)=O)cc1)c1cccc(Cl)c1", "note": "(configuration not stated)", "Percent Effect": -77.03}
{"smiles": "CC(CNC(=O)Nc1cn[nH]c1)N1CCOCC1", "note": "(configuration not stated)", "Percent Effect": 3.391}
{"smiles": "COc1ccc2c(ccn2CC(=O)Nc2n[nH]c(C(C)C)n2)c1", "Percent Effect": 99.9}
{"smiles": "COc1cc2c(cc1OC)C(=O)C(Sc1nnc(C)o1)C2", "note": "(configuration not stated)", "Percent Effect": 89.14}
{"smiles": "CC(CCCC(C)(C)O)Nc1ccc(-c2nccn2C)nn1", "note": "(configuration not stated)", "Percent Effect": 6.201}
{"smiles": "Cl.NCC1CCC(c2c(C(=O)NCCO)sc3ccccc23)CC1", "note": "(configuration not stated)", "Percent Effect": 105.7}
